Reference: PubChem BioAssay (NCI)
This is part of a sample that, as a whole, favours compounds with a hit. Of some 83,000 tested, about 20% had one in any assay.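 Negative percent growth values reflect cell death: -40 means 40% of the cells present at the start died, and -100 means all died.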 Unmarked numbers belong to inactive results. Active and inactive are the calls of the source. The calls were made as follows: active = growth percent below 10; inactive = the rest.

Each compound was assayed on SF-295 CNS (assay: NCI-60 one-dose screen, 48 h (100 = growth as untreated, 0 = no growth, -100 = all killed)). Settings: 10 µM.

Row | Compound | growth
1 | COc1cccc(C2C(C#N)=C(N)Oc3cc(N)ccc32)c1 (stereo not drawn) | 5.3% (active)
2 | COc1cc(/C=C/c2cc(/C=C/c3ccc(O)c(OC)c3)[nH]c(=O)n2)ccc1O | 92.8%
3 | COc1ccc2nc(-c3ccc(Cl)cc3)cc(-c3nnc(SC/C(=N\O)c4ccccc4)n3-c3ccccc3)c2c1 | 102%
4 | CCOC(=O)CN(c1sc(C)c(C)c1C(=O)OCC)S(=O)(=O)c1ccc(C)cc1 | 103%
5 | COc1ccc(/C=C2/SC(=S)NC2=O)c(OC)c1OC | 76.5%
6 | CC(C)(C)OC(=O)N1CCc2c(sc3ncnc(N/N=C/c4ccccc4Br)c23)C1 | 89.5%
7 | NC(CSC(c1ccccc1)(c1ccccc1)c1cccc2ccccc12)C(=O)O (stereo not drawn) | 91.1%
8 | CN(C)CCCOc1ccccc1NC1=C(Cl)C(=O)C(Nc2ccccc2OCCCN(C)C)=C(Cl)C1=O | -58.8% (active)
9 | NS(=O)(=O)c1ccc(Br)cc1 | 88.3%
10 | CN(C)CCCOc1ccc(NC2=C(Cl)C(=O)C(Nc3ccc(OCCCN(C)C)cc3)=C(Cl)C2=O)cc1 | -22.8% (active)
11 | COc1ccc(-c2n[nH]nc2-c2cc(OC)c3c(c2OC)OCO3)cc1 | 4.67% (active)
12 | C=CCn1c(SCC(=O)Nc2ccc(C(=O)/C=C/c3cc(OC)c(OC)c(OC)c3)cc2)nnc1-c1cc(-c2ccc(Cl)cc2)nc2ccccc12 | 98%
13 | COc1ccc(C2=Cn3c(CCC(=O)c4nc5ccccc5[nH]4)nnc3SC2)cc1 | 83.7%
14 | CCN1CCN(CCC(=O)Nc2cccc(-n3cc(-c4ccncc4)c(-c4ccc(Cl)c(OC)c4)n3)c2)CC1 | 9.42% (active)
15 | N#CCc1csc(Cc2ccccc2)n1 | 106%
16 | Cc1[nH]c2ccccc2c1/C=N/Nc1ncnc2sc3c(c12)CCN(CC(=O)OC(C)(C)C)C3 | 88.8%
17 | CCCc1cn(CC(=O)Nc2nc3ccccc3s2)nn1 | 104%
18 | C/C=C/CSC(C)(C)C(=O)NC | 106%
19 | Cc1ccc(Cl)cc1NC(=O)CCl | 104%
20 | CCOC(=O)c1cc(C(=O)c2ccc(OC)c(OC)c2)n2c1ccc1ccc3cccnc3c12 | 12%
21 | Cc1c(Cl)cccc1NC(=O)CCCl | 106%
22 | Cc1ccc(NCCNCC(C)(C)O)c2c(=O)c3ccc(Cl)cc3sc12 | 74.1%
23 | OCC1OC(n2cnc3c(NCc4ccco4)ncnc32)C(O)C1O (stereo not drawn) | 26.5%
24 | NS(=O)(=O)Oc1ccc(NC(=O)C2CCCCCC2)cc1 | 99%
25 | COc1cc(-c2nn(-c3ccc(NC(=O)NCCNS(=O)(=O)c4ccc(F)cc4)cc3)cc2-c2ccncc2)ccc1Cl | -39.5% (active)
26 | NS(=O)(=O)Oc1ccc2c(ccn2C(=O)C23CC4CC(CC(C4)C2)C3)c1 | 97.8%
27 | COc1ccc(-c2cc(-c3ccc(Cl)cc3)nc(SCCCC(=O)NO)n2)cc1 | -19.1% (active)
28 | Nc1cc(Br)c(-c2nn3c(CCC(=O)c4nc5ccccc5[nH]4)nnc3s2)c(Br)c1 | 108%
